Here are results for 40 molecules from the supplement of paper PMC8047044.

Several values for one entry are separate records, joined by “and”; a condition that tells them apart may be missing. Identical values can stand only once. Counter-ions that a name gives are not always drawn.

This experiment deals with Neuro-2a. Briefly: neurite formation score, plate-normalized to DMSO control mean 5.04 (score (0-8 scale)); higher = more or longer neurites. The settings on record: 0.1 µM. The procedure:
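Neuro-2a mouse neuroblastoma cells in PLL-coated 96-well plates were pre-treated for 1 h in DMEM(+) with each kinase inhibitor at 0.1 µM, then switched to serum-free DMEM(-) with inhibitor to induce neurite outgrowth and fixed about 2-3 h later. Three blinded observers scored neurite formation from 0 (no neurites) to 8 (long neurites on almost all cells).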
Consider `C=CC(=O)N1CCC(Oc2cc3c(Nc4ccc(Cl)c(Cl)c4F)ncnc3cc2OC)CC1` [Poziotinib], for which the neurite formation score came to 3.76.
The result for `Cc1cc(Nc2cc(CN3CCOCC3)c3nc(C)c(Cc4ccc(Cl)cc4F)n3n2)n[nH]1` reads 5.25; that for `CCCCCCCCCCCCCCCc1cccc(O)c1C(=O)O` [Anacardic acid], 4.92; that for `O=C(NC(NC(=S)Nc1ccc(F)c([N+](=O)[O-])c1)C(Cl)(Cl)Cl)C(c1ccccc1)c1ccccc1` (stereo not given), 4.25.
The molecule `NC1(c2ccc(-c3nc4ccn5c(=O)[nH]nc5c4cc3-c3ccccc3)cc2)CCC1` [MK-2206 dihydrochloride] yielded a neurite formation score of 4.71.
The result for `Cc1ccc(NC(=O)c2ccc(CN3CCN(C)CC3)cc2)cc1Nc1nccc(-c2cccnc2)n1` [Imatinib (STI571)] reads 1.42; that for `O=C1NC(=O)/C(=C/c2ccc3nccc(-c4ccncc4)c3c2)S1`, 5.42; that for `COc1ccc(C(=O)Nc2sc3c(c2C(N)=O)CCCC3)cc1OC`, 4.71.
Molecule `CNC(=O)c1cc(Oc2ccc(NC(=O)c3cccc(C(F)(F)F)c3)cc2)ccn1` displayed a neurite formation score of 5.54.
As to `N#C/C(=C\c1ccc(O)c(O)c1)C(=O)NCc1ccccc1`, the neurite formation score stood at 4.58.
The molecule `Cc1cc(Nc2cc(N3CCN(C)CC3)nc(Sc3ccc(NC(=O)C4CC4)cc3)n2)n[nH]1` [VX-680 (MK-0457,Tozasertib)] yielded a neurite formation score of 3.58.
In turn, `O=C(Nc1ccccc1C(=O)NC1CCCCNC1=O)c1cc2ccccc2s1` (stereo not given) came in with a neurite formation score of 3.75.
Turning to `CN(C)CCSSCCNC(=O)C1CCN(C(=O)CSc2ccc(Cl)cc2)CC1`, the neurite formation score is 4.58.
In turn, `Cc1cc(Nc2ncc(Cl)c(Nc3ccccc3S(=O)(=O)C(C)C)n2)c(OC(C)C)cc1C1CCNCC1` yielded a neurite formation score of 5.21.
`Cc1cc(C)c(/C=C2\C(=O)Nc3ccccc32)[nH]1` [Semaxanib (SU5416)] displayed a neurite formation score of 5.42.
The result for `Cc1[nH]c(/C=C2\C(=O)Nc3ccccc32)c(C)c1CCC(=O)O` [TSU-68 (SU6668,Orantinib)] reads 4.54.
Molecule `Cc1ccc(-n2nc(C(C)(C)C)cc2NC(=O)Nc2ccc(OCCN3CCOCC3)c3ccccc23)cc1` [BIRB 796 (Doramapimod)] displayed a neurite formation score of 4.21.
The result for `C=CC(=O)Nc1cccc(Nc2nc(Nc3ccc(NC4CN(CCF)C4)cc3OC)ncc2C(F)(F)F)c1` reads 4.08.
As for `Cc1ccc(S(=O)(=O)Nc2nc3ccccc3nc2Nc2ccc3nsnc3c2)cc1`, the figure is 4.09.
On to `COc1cc2ncnc(Nc3cccc(Cl)c3F)c2cc1OC(=O)N1CCN(C)C[C@H]1C`, for which the neurite formation score was 4.75.
With `Cc1[nH]nc2ccc(-c3cncc(OC[C@@H](N)Cc4ccccc4)c3)cc12`, the neurite formation score came out at 4.25.
Turning to `COc1cc(OC)c(/C=C/S(=O)(=O)Cc2ccc(OC)c(NCC(=O)O)c2)c(OC)c1`, the neurite formation score was determined as 3.04.
The result for `CN(C)Cc1cccc(N=C(c2ccccc2)c2c(O)[nH]c3cc(C(=O)N(C)C)ccc23)c1` reads 5.54; that for `COc1cc2c(Oc3ccc(NC(=O)C4(C(=O)Nc5ccc(F)cc5)CC4)cc3F)ccnc2cc1OCCCN1CCOCC1`, 3.38.
`CCc1cc(Nc2nccc(-c3c(-c4ccc(OC)c(C(=O)Nc5c(F)cccc5F)c4)nc4ccccn34)n2)c(OC)cc1N1CCC(N2CCN(S(C)(=O)=O)CC2)CC1` came in with a neurite formation score of 4.71.
With `CNc1nc(-c2ccc3c(N)n[nH]c3c2)cc(N2C[C@@H](C(=O)NC3CCCCC3)CC[C@H]2C)n1`, the neurite formation score came to 1.42.
As for `COc1cc(C(=O)NC2CCN(C)CC2)ccc1Nc1ncc2c(n1)N(C1CCCC1)CC(F)(F)C(=O)N2C`, the figure is 4.25.
The result for `O=C(NCCCNc1nc(Nc2cccc(CN3CCOCC3)c2)ncc1C1CC1)C1CCC1` reads 5.25; that for `COc1cc2c(Oc3ccc4[nH]c(C)cc4c3F)ncnc2cc1OCCCN1CCCC1` [Cediranib (AZD217)], 4.71; that for `c1ccc2c(-c3cnn4cc(-c5ccc(N6CCNCC6)cc5)cnc34)ccnc2c1`, 2.42 and 4.42.
As to `COc1ccc(S(=O)(=O)N(CCO)c2ccccc2CN(C)C/C=C/c2ccc(Cl)cc2)cc1` [KN-93 Phosphate], the neurite formation score was found to be 4.42.
The molecule `CC(=O)Nc1cccc(-n2c(=O)n(C3CC3)c(=O)c3c(Nc4ccc(I)cc4F)n(C)c(=O)c(C)c32)c1` registered a neurite formation score of 4.38.
As for `CCc1ccc(/C=C2/SC(=S)NC2=O)cc1`, the figure is 5.04; as for `COc1cc(Nc2ncc(F)c(Nc3ccc4c(n3)NC(=O)C(C)(C)O4)n2)cc(OC)c1OC`, 4.58; as for `N=C(N)NCCC(=O)O` [3-Guanidinopropionic Acid], 4.75.
As for `C=CC(=O)Nc1cccc(Sc2nc(Nc3ccc(N4CCN(C)CC4)cc3)ncc2Cl)c1`, the figure is 4.71; as for `N#Cc1c(O)c2c(-c3ccc(-c4ccccc4O)cc3)csc2[nH]c1=O`, 5.58.
As for `O=C(Nc1ccc2[nH]nc(-c3ccncc3)c2c1)[C@@H]1CCN(CC(=O)N2CCN(c3ccc(-c4ncccn4)cc3)CC2)C1`, the figure is 5.09.
`C[C@@H](Oc1ccc2[nH]nc(/C=C/c3cnn(CCO)c3)c2c1)c1c(Cl)cncc1Cl` came in with a neurite formation score of 4.92.
`Nc1cc(C(F)(F)F)c(-c2cc(N3CCOCC3)nc(N3CCOCC3)n2)cn1` returned a neurite formation score of 2.71.
